The nature of test [1]: qHTS assay to identify small molecule antagonists of the glucocorticoid receptor (GR) signaling pathway - cell viability counter screen (AID 720693). Note: nearly all actives have a fitted effect of over 55% in size. Note: potency is the fitted concentration of half-maximal effect. In general terms: In qHTS, concentration-response curves come from the screen itself.
Test [2] can be described thus: qHTS assay for identifying genotoxic compounds that show differential cytotoxicity against isogenic chicken DT40 cell lines with known DNA damage response pathways - Rev3 mutant cell line (AID 743014). Note: nearly all actives have a fitted effect of over 55% in size. Note: potency is the fitted concentration of half-maximal effect.
Test [3] is described as follows: qHTS assay for identifying genotoxic compounds that show differential cytotoxicity against isogenic chicken DT40 cell lines with known DNA damage response pathways - Rad54/Ku70 mutant cell line (AID 743015). Note: nearly all actives have a fitted effect of over 60% in size. Note: potency is the fitted concentration of half-maximal effect.
The nature of test [4]: qHTS assay to identify small molecule antagonists of the thyroid receptor (TR) signaling pathway (AID 743065). Note: nearly all actives have a fitted effect of over 55% in size. Note: potency is the fitted concentration of half-maximal effect. An outline of the steps:
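Antagonism measured as loss of luciferase signal in GH3 cells stably carrying a TRE-luciferase reporter, co-treated with compound and T3 (1 nM final) for 23.5 h at 37 C. Viability was read in the same well by CellTiter-Fluor.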

Test [5] has as its system thyroid hormone receptor (rat, GH3 cells). Put plainly: qHTS assay to identify small molecule agonists of the thyroid receptor (TR) signaling pathway (AID 743066; calls by dose curve).
Test [6] can be described thus: qHTS assay to identify small molecule antagonists of the estrogen receptor alpha (ER-alpha) signaling pathway - cell viability counter screen (AID 743074; calls by dose curve; note: nearly all actives have a fitted effect of over 45% in size; note: potency is the fitted concentration of half-maximal effect).
Test [7] addresses Estrogen receptor (Homo sapiens) (UniProt P03372). Put plainly: qHTS assay to identify small molecule agonists of the estrogen receptor alpha (ER-alpha) signaling pathway (AID 743075; calls by dose curve).
Test [8] can be described thus: qHTS assay to identify small molecule antagonists of the estrogen receptor alpha (ER-alpha) signaling pathway using the BG1 cell line - cell viability counter screen (AID 743081).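 Note: compound given together with 17beta-estradiol as the ER stimulus; nearly all actives have a fitted effect of over 45% in size.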
The target of the next test is Aromatase (Homo sapiens) (UniProt P11511). Put plainly: qHTS assay to identify aromatase inhibitors (AID 743083). Note: nearly all actives have a fitted effect of over 55% in size. Note: potency is the fitted concentration of half-maximal effect.
Test [9] can be described thus: qHTS assay to identify small molecule antagonists of the androgen receptor (AR) signaling pathway - cell viability counter screen (AID 743033; note: nearly all actives have a fitted effect of over 45% in size).
Test [10] can be described thus: qHTS assay to identify small molecule antagonists of the androgen receptor (AR) signaling pathway using the MDA cell line - cell viability counter screen (AID 743041; note: nearly all actives have a fitted effect of over 45% in size). An outline of the steps:
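Using the breast carcinoma line MDA-kb2 AR-luc, test chemicals were co-incubated with R1881 for 16 h; CellTiter-Fluor reagent, added at 15.5 h, provided a fluorescence measure of live cells.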

In test [11] the target is Estrogen receptor (Homo sapiens) (UniProt P03372). Put plainly: qHTS assay to identify small molecule antagonists of the estrogen receptor alpha (ER-alpha) signaling pathway (AID 743069; active = well fitted curve in the direction sought with a large enough effect in the signal ratio in the repeat runs, not every such curve was filed as active; the % refers to the signal ratio). The method in brief:
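Fluorescence intensity from a beta-lactamase FRET substrate served as the read-out. Cells: HEK293 with stably integrated ER-alpha-UAS-bla reporter. Agonist 17beta-estradiol was co-added with compounds; incubation 18 hr at 37C, substrate 2 hr at room temperature.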

Test [12] shares this target. Nature of the test: qHTS assay to identify small molecule agonists of the estrogen receptor alpha (ER-alpha) signaling pathway using the BG1 cell line (AID 743079). Note: nearly all actives have a fitted effect of over 20% in size. Note: potency is the fitted concentration of half-maximal effect. As to conditions: BG1Luc4E2 cells, ERE-luciferase agonist, 22 h; activation: at 70.3 µM (top of the series).
The nature of test [13]: qHTS assay to identify small molecule antagonists of the estrogen receptor alpha (ER-alpha) signaling pathway using the BG1 cell line (AID 743080; calls by dose curve; note: nearly all actives have a fitted effect of over 25% in size). The method in brief: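 Antagonist mode: compounds in DMSO were pinned onto BG1-Luc-4E2 cells alongside 17beta-estradiol agonist, incubated 21.5 h, and ERE-driven luciferase measured with ONE-Glo. Cytotoxicity was multiplexed using CellTiter-Fluor fluorescence.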

Test [14] is described as follows: qHTS assay to identify small molecule antagonists of the thyroid receptor (TR) signaling pathway - cell viability counter screen (AID 743064). Note: nearly all actives have a fitted effect of over 50% in size. Note: potency is the fitted concentration of half-maximal effect. An outline of the steps: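 GH3.TRE-Luc cells, 4 h pre-plating; cpd + T3 1 nM final; 37 °C 23.5 h; CellTiter-Fluor 30 min; fluorescence read.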
For test [15], the target named is Androgen receptor (Homo sapiens) (UniProt P10275). Nature of the test: qHTS assay to identify small molecule agonists of the androgen receptor (AR) signaling pathway (AID 743036; active = well fitted activation curve with a large enough effect in the signal ratio in the repeat runs, with a control signal flat, not every such curve was filed as active; the % refers to the signal ratio). An outline of the steps:
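AR-bla HEK293 cells, 2,000/well; 4 h preincubation 37C/5% CO2; compound (DMSO) 16 h at 37C; LiveBLAzer B/G FRET substrate 2 h RT; fluorescence intensity read-out.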

Test [16] has the same target. Nature of the test: qHTS assay to identify small molecule antagonists of the androgen receptor (AR) signaling pathway using the MDA cell line (AID 743042; note: nearly all actives have a fitted effect of over 55% in size). The method in brief: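 Antagonist mode: compounds plus R1881 agonist added to MDA-kb2 AR-luc cells, incubated 16 h at 37C. Luciferase reporter luminescence quantified, with multiplexed CellTiter-Fluor readout for cell viability.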

A short description of test [17]: qHTS assay for identifying genotoxic compounds that show differential cytotoxicity against isogenic chicken DT40 cell lines with known DNA damage response pathways - wild type cell line (AID 743012). Note: nearly all actives have a fitted effect of over 60% in size. Note: potency is the fitted concentration of half-maximal effect. An outline of the steps: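 Luminescent ATP viability signal (CellTiter-Glo, 30 min RT) recorded after wild type DT40 cells were incubated with compounds for 40 h at 37 C/5% CO2.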

In test [18] the target is Androgen receptor (Homo sapiens) (UniProt P10275). Put plainly: qHTS assay to identify small molecule antagonists of the androgen receptor (AR) signaling pathway (AID 743035; active = well fitted inhibition curve with a large enough effect in the signal ratio in the repeat runs, not every such curve was filed as active; the % refers to the signal ratio). The method in brief:
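Quantitative HTS of the Tox21 10K library used HEK293 AR-UAS-bla cells stimulated with R1881 alongside compound for 16 h at 37C, followed by beta-lactamase FRET detection (LiveBLAzer B/G, 2 h, RT).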

For test [19] the target is unchanged. Put plainly: qHTS assay to identify small molecule agonists of the androgen receptor (AR) signaling pathway using the MDA cell line (AID 743040; note: nearly all actives have a fitted effect of over 20% in size). The method in brief: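 Stable MMTV-luciferase reporter in MDA-kb2 cells; note the promoter carries GR as well as AR response elements. 16 h compound treatment, 37C, 0% CO2; ONE-Glo luminescence endpoint.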

Inconclusive results are not listed. Activity calls are given as the source filed them. Unless noted, calls come from the whole dose curve; as a rule, active = well fitted curve in the direction sought with a large enough effect in the repeat runs; inconclusive = weak or mixed curves; inactive = no such curve, though single readings can be large; an effect the other way counts as inactive or inconclusive.

Sequence of Androgen receptor (Homo sapiens) (P10275 whole entry, looked up): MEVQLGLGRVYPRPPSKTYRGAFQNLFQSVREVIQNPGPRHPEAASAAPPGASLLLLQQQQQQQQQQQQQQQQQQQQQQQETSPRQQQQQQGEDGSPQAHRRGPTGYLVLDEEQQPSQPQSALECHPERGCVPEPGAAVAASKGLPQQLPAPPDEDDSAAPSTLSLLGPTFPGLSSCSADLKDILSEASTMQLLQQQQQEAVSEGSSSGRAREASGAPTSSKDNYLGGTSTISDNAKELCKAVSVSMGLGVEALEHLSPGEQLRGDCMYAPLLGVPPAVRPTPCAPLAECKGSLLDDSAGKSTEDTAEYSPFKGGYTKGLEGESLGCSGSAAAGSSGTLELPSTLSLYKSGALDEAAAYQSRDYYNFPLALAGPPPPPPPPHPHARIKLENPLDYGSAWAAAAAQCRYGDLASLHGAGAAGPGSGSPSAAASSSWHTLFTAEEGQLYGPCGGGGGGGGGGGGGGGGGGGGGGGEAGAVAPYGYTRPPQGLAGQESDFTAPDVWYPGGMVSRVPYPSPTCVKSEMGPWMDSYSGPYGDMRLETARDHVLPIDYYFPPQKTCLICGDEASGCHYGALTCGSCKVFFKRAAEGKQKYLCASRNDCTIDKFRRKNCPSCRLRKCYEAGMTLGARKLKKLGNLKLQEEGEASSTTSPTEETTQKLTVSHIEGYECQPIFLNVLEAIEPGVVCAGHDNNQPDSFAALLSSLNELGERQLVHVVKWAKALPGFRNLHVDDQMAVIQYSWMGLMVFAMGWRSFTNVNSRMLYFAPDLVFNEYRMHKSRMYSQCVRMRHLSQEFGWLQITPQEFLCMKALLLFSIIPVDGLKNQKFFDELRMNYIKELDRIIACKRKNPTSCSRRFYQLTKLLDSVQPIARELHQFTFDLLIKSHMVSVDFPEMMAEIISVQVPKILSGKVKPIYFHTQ
Sequence of Aromatase (Homo sapiens) (P11511 whole entry, looked up): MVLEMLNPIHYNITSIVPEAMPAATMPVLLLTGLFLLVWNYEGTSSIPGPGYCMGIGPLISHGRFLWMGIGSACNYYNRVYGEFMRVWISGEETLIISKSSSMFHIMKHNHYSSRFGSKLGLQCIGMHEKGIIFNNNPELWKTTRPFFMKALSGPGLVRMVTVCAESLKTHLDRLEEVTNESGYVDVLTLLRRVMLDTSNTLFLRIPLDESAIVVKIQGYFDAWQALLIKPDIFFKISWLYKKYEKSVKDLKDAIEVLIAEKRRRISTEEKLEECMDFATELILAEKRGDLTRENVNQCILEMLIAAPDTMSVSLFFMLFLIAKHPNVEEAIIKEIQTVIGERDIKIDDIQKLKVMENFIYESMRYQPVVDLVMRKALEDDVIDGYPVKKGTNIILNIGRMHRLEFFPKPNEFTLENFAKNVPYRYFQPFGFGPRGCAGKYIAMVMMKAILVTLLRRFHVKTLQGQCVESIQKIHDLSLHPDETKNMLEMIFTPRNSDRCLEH
Sequence of Estrogen receptor (Homo sapiens) (P03372 whole entry, looked up): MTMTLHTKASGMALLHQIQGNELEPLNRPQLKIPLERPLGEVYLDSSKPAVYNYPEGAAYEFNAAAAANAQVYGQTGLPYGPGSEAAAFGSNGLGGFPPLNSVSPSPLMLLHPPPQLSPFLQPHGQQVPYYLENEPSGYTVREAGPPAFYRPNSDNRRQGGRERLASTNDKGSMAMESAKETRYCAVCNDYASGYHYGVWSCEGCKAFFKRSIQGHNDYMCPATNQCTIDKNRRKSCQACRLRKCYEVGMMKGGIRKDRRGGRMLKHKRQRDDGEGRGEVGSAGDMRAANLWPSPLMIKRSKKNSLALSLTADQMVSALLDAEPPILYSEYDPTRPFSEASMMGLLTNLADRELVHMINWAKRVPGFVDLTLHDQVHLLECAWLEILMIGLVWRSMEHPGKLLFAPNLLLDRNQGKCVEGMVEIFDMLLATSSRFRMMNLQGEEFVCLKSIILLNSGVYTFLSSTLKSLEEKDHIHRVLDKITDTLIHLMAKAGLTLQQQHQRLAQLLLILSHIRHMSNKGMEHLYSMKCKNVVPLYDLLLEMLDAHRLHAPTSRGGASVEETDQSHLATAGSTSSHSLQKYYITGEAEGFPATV

Turning to `CCCCC(=O)O[C@]1(C(=O)CO)[C@@H](C)C[C@H]2[C@@H]3CCC4=CC(=O)C=C[C@]4(C)[C@@]3(F)[C@@H](O)C[C@@]21C`, the Potency entry (in test [1]; in [6]; in test [7]; in test [8]; with Aromatase (Homo sapiens)) was “inactive” each time. The results for the Potency in [2], in test [3] and in [4] were 24.3 µM (active), 24.3 µM (active) and 61.1 µM (active), respectively. Also, in test [5], the molecule was classed as inactive.
Regarding `CCOC(=O)OCC`, the Potency result in [1], in test [2], in test [3], in test [9], in [10] and in [4] was “inactive” in each case. Moreover, the Potency entry in test [11], in [6], in [7], in test [12], in test [13] and in test [8] was “inactive” in each case. Further, the Potency entry with Aromatase (Homo sapiens) was “inactive”. Also, the outcome in [5] was inactive.
For the molecule `c1ccc(COCc2ccccc2)cc1`, the Potency result in [1], in test [2], in test [3], in test [9], in test [4] and in test [11] was “inactive” each time. Moreover, the Potency entry (in test [6]; in test [7]; in test [12]; in test [13]; in test [8]; with Aromatase (Homo sapiens)) was “inactive” each time. For the same molecule, the outcome in test [5] was inactive.
In the case of `COC(=O)CC(=O)C(C)(C)C`, the Potency result in [1], in test [9], in [10], in test [14], in test [4] and in [11] was “inactive” throughout. For the same molecule, the Potency entry (in test [6]; in [7]; in test [12]; in test [8]; in the test with Aromatase (Homo sapiens)) was “inactive” throughout. The Potency in test [2] was 61.1 µM (active). Moreover, the call in test [5] was inactive.
Regarding `O=C(/C=C/c1ccccc1)OCCCc1ccccc1`, the Potency entry in test [1], in [2], in test [3], in test [9], in test [14] and in test [11] was “inactive” in each case. The Potency entry (in test [7]; in test [8]; in the test with Aromatase (Homo sapiens)) was “inactive” in each case. In addition, the Potency in [12] is 27.3 µM (active).
Regarding `CC(=O)Oc1ccc2c(c1)CC[C@@H]1[C@@H]2CC[C@]2(C)[C@@H](O)CC[C@@H]12`, the Potency entry (in [1]; in test [9]; in [10]; in test [6]; in test [8]; in the test with Aromatase (Homo sapiens)) was “inactive” in each case. Besides, the Potency is 26.6 µM (active) in test [2], 23.7 µM (active) in [3] and 26.6 µM (active) in [14].
On to `NC(=O)N(O)[C@@H]1COc2cc(OCc3ccccc3)ccc21`, for which the Potency entry in test [1], in [9], in [14], in test [11], in test [6] and in test [7] was “inactive” in each case. In addition, the Potency entry (in test [8]; with Aromatase (Homo sapiens)) was “inactive” throughout. Moreover, the Potency in [2] was 68.6 µM (active); in test [3], 61.1 µM (active); in test [4] it was 61.1 µM (active).
Take `Cc1nc2ccccn2c(=O)c1CCN1CCC(C(=O)c2ccc(F)cc2)CC1`: the Potency result in test [1], in test [2], in test [9], in test [10], in test [14] and in [11] was “inactive” each time. Also, the Potency result (in test [6]; in [7]; in test [12]; in test [8]; with Aromatase (Homo sapiens)) was “inactive” in each case. Also, the outcome in test [5] was inactive.
Consider `Cc1occc1C(=O)Nc1ccc(C(=O)N2CCC(F)(F)/C(=C\C(=O)N3CCC(N4CCCCC4)CC3)c3ccccc32)cc1`, for which the Potency entry in test [1], in [2], in test [9], in test [15], in test [16] and in test [11] was “inactive” throughout. In addition, the Potency result in test [6] and in [7] was “inactive” in each case. Besides, the values for the Potency in test [14] and in [4] were 17 µM (active) and 19.1 µM (active), respectively. In test [5], the outcome was inactive.
In the case of `CC1=CC(O)CC(C)(C)C1` (stereo not given), the Potency entry in test [1], in test [2], in test [3], in test [9], in test [10] and in test [14] was “inactive” in each case. Besides, the Potency result (in test [11]; in [6]; in [7]; in [12]; in test [8]; in the test with Aromatase (Homo sapiens)) was “inactive” in each case. In test [5], the result was inactive.
In the case of `CO[C@@]12[C@H](COC(N)=O)C3=C(C(=O)C(C)=C(N)C3=O)N1C[C@@H]1N[C@@H]12`, the Potency was 23.9 µM (active) in test [1], 2.37 µM (active) in test [14], 1.33 µM (active) in [4] and 29.8 µM (active) with Aromatase (Homo sapiens). Further, the Potency entry in test [9] is “inactive”.
With `CC(C)(O)c1ccccc1CC[C@@H](SCC1(CC(=O)O)CC1)c1cccc(/C=C/c2ccc3ccc(Cl)cc3n2)c1`, the Potency result in test [17], in test [2], in test [3], in test [9], in test [18] and in test [10] was “inactive” throughout. Also, the Potency entry (in test [16]; in [7]; in test [8]; in the test with Aromatase (Homo sapiens)) was “inactive” in each case.
Take `CC[C@@H]([C@H](C)O)n1ncn(-c2ccc(N3CCN(c4ccc(OC[C@@H]5CO[C@@](Cn6cncn6)(c6ccc(F)cc6F)C5)cc4)CC3)cc2)c1=O`: the Potency in [17] was 1.19 µM (active); in [2], 1.88 µM (active); in test [3], 1.68 µM (active); in test [4], 26.6 µM (active). The Potency entry (in test [9]; in test [10]; in [6]; in the test with Aromatase (Homo sapiens)) was “inactive” throughout. Also, in test [5], the result was inactive.
As for `c1cnc2c(n1)CCCC2`, the Potency result in test [17], in test [2], in [3], in test [9], in test [18] and in test [15] was “inactive” throughout. Further, the Potency result (in test [10]; in test [16]; in [4]; in [6]; in [8]; in the test with Aromatase (Homo sapiens)) was “inactive” each time. Moreover, the molecule was classed as inactive in test [5].
On to `O=C(O)C(Cc1cc(I)c(O)c(I)c1)c1ccccc1` (stereo not given), for which the Potency result in test [17], in test [2], in test [3], in test [9], in [10] and in [14] was “inactive” in each case. The Potency result (in test [11]; in test [6]; in test [7]; in [13]; in [8]; in the test with Aromatase (Homo sapiens)) was “inactive” in each case. The molecule was called inactive in test [5].
Consider `CC1=NN(c2ccc(C(=O)O)cc2)C(=O)C1`, for which the Potency entry in test [17], in [2], in [3], in test [9], in [19] and in test [16] was “inactive” throughout. Also, the Potency entry (in [14]; in test [4]; in test [6]; in [8]; with Aromatase (Homo sapiens)) was “inactive” throughout.
Consider `CC(C)(CCl)c1ccccc1`, for which the Potency entry in test [17], in test [2], in [3], in test [9], in [10] and in test [14] was “inactive” in each case. The Potency entry in test [4], in test [11], in test [6], in test [7], in test [12] and in test [8] was “inactive” each time. For the same molecule, the Potency result with Aromatase (Homo sapiens) was “inactive”. For the same molecule, in test [5], the molecule was called inactive.
Take `CCCCCCCCCCCC[N+](C)(C)CCCS(=O)(=O)[O-]`: the Potency result in test [1], in test [10], in [11], in test [7], in test [12] and in [13] was “inactive” each time. Further, the Potency result (in test [8]; with Aromatase (Homo sapiens)) was “inactive” throughout. The Potency in test [3] was 27.6 µM (active); in [4] it was 24.6 µM (active); in test [6], 49.6 µM (active). Moreover, the result in test [5] was inactive.
As to `Cc1ccnc2ccccc12`, the Potency entry in [1], in [3], in test [9], in test [10], in [4] and in test [11] was “inactive” each time. Also, the Potency entry (in test [6]; in test [7]; in test [12]; in test [13]; in test [8]; with Aromatase (Homo sapiens)) was “inactive” each time. In addition, the result in test [5] was inactive.

The values above are taken from PubChem BioAssay (Tox21).
